# Measured values as given in ChEMBL document CHEMBL3988442, “University of Dundee, Small-Polar-MMV Screening Library” (2021).
# For some assays here: Measured potencies and affinities stand elsewhere.
# Legend:
# Parameters in all cases: scale not given: direction of the effect not stated beside the values
# [1] = biological target: Protein translocase subunit SecA (Escherichia coli (strain K12)) (UniProt P10408); test: Assay to Identify E. coli SecA ATPase Inhibitors; type: functional; conditions: 30 µM
# Chain of Protein translocase subunit SecA (Escherichia coli (strain K12)) (P10408 whole entry): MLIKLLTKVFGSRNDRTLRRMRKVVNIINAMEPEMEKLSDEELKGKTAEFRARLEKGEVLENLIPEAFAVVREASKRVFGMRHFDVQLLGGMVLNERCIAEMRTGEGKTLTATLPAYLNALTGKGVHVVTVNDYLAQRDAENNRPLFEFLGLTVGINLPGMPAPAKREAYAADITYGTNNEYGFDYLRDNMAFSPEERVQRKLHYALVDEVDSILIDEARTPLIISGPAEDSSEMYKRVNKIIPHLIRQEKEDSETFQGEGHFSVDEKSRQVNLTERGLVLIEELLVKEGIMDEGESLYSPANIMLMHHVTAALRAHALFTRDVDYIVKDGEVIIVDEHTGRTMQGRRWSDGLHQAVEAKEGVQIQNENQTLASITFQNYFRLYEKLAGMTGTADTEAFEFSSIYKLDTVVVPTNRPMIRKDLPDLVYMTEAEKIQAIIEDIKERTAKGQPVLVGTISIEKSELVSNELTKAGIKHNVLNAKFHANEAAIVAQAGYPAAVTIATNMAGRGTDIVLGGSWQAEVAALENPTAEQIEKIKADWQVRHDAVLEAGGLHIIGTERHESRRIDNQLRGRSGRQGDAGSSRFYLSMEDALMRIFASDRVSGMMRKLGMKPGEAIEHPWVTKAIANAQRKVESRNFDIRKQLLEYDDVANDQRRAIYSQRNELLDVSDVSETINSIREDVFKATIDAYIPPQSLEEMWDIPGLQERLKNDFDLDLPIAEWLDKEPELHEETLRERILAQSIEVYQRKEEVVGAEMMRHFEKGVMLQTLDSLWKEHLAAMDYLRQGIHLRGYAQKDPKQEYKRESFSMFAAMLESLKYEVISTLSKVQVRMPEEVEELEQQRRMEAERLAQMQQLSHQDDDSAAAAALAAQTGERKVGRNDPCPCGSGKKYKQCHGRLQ
# [2] = biological target: T1, Ubiquitin-activating enzyme e1, putative (Leishmania donovani (strain BPK282A1)) (UniProt E9BSI1); test: Leishmania donovani Ubiquitin Activating Enzyme (LdE1); type: functional; conditions: 30 µM
# T1 sequence (whole entry): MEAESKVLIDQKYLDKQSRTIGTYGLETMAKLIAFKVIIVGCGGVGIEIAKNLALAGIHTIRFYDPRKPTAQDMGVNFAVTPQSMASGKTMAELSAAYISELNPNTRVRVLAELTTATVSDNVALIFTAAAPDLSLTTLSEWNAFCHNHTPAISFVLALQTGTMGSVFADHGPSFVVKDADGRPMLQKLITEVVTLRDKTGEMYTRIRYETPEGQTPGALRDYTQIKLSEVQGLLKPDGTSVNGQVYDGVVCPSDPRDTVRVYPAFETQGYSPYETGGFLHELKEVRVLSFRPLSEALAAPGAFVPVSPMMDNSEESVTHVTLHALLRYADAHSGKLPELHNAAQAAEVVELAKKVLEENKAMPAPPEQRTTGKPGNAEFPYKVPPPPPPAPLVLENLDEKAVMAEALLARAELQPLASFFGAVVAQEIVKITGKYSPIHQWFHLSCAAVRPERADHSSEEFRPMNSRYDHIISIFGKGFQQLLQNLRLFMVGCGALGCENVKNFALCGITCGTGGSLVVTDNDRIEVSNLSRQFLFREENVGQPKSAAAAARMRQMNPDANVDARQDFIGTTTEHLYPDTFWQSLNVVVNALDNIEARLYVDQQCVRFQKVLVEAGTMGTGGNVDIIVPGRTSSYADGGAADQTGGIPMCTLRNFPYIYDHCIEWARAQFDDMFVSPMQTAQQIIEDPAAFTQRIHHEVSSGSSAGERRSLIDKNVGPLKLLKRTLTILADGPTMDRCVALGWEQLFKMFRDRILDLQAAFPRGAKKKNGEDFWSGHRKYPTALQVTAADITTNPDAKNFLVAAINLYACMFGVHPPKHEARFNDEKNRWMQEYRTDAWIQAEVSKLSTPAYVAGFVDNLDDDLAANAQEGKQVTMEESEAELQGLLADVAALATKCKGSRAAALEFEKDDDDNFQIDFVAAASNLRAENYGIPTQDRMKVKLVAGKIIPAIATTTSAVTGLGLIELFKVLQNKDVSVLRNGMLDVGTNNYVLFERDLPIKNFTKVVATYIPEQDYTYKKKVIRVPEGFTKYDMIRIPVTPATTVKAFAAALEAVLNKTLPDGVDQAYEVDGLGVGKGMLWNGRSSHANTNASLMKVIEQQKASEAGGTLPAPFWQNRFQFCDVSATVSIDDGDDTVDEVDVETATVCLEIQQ
# [3] = biological target: AMP-activated protein kinase, AMPK (Homo sapiens) (UniProt P54646+O43741+P54619+Q9UGJ0+Q9Y478+Q13131+Q9UGI9); test: AMP-dependent Kinase enzyme assay. An in vitro enzyme assay that detects ADP turnover that is directly proportional to AMPK activity. This uses naive AMPK that is activated during the assay with MK-8722; type: functional; conditions: 30 µM
# [4] = biological target: Sialic acid-binding Ig-like lectin 9 (Homo sapiens) (UniProt Q9Y336); test: Hs-Siglec9 ALPHAscreen SOP 20170721; conditions: 10 µM
# Chain of Sialic acid-binding Ig-like lectin 9 (Homo sapiens) (Q9Y336 whole entry): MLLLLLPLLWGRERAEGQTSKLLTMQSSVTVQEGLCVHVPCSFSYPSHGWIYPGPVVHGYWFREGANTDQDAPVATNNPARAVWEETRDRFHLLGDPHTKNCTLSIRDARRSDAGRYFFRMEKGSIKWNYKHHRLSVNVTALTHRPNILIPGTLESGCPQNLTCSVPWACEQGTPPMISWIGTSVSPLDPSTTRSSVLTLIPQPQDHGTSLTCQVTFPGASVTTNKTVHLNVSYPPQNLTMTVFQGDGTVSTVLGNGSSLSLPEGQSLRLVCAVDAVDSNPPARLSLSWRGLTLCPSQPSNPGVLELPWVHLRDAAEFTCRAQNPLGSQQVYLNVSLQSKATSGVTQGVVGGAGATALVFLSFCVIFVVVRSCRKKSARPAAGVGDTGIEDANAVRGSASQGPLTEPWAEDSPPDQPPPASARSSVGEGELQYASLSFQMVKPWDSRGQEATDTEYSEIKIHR
# Trypanosoma cruzi = test: Trypanosoma cruzi phosphomannomutase and mannose-1-phosphate guanylyltransferase assay; type: functional; conditions: 10 µM
# [5] = biological target: T2, Arginase-2, mitochondrial (Homo sapiens) (UniProt P78540); test: in vitro enzyme assay to detect the production of urea directly proportional to the activity of Arginase II; type: functional; conditions: 33.3 µM; note: in the data most compounds retested in dose-response had high values
# T2 sequence (whole entry): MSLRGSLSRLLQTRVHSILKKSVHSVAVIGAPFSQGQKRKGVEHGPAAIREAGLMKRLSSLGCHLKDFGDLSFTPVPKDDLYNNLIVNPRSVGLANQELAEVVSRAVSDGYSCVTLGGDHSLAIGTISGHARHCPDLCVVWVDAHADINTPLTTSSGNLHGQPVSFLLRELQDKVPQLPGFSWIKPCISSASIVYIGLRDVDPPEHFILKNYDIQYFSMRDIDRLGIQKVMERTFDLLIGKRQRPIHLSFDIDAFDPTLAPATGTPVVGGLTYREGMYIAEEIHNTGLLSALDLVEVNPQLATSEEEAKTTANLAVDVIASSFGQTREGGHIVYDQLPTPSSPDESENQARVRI
# [6] = biological target: T3, Proteasome subunit beta (Trypanosoma cruzi) (UniProt O96673); test: Trypanosoma cruzi proteasome chymotrypsin-like activity (TcProtChymo) assay.; note: in the data most compounds retested in dose-response had high values; type: functional; conditions: 9.37 µM
# T3 sequence (whole entry): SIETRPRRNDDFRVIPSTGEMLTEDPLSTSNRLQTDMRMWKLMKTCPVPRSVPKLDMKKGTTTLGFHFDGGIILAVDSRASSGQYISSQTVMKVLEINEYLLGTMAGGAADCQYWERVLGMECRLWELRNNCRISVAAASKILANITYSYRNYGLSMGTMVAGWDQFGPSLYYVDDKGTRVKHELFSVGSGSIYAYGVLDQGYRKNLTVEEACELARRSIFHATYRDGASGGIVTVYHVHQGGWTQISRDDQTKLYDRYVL
# Homo sapiens = species: Homo sapiens; test: To identify inhibition of the IFN signalling (Jak-Stat) pathway via expression of an eGFP reporter gene under the control of an IFN-stimulated response element (ISRE) containing MxA promoter.; type: functional; conditions: 30 µM
# [7] = biological target: T4, Tyrosyl-tRNA synthetase, putative (Trypanosoma cruzi (strain CL Brener)) (UniProt Q4DSP6); test: Trypanosoma cruzi tyrosyl tRNA synthetase (TcYRS) _High Tyrosine SOP; type: functional; conditions: 30 µM; note: in the data most compounds retested in dose-response had high values
# T4 sequence (whole entry): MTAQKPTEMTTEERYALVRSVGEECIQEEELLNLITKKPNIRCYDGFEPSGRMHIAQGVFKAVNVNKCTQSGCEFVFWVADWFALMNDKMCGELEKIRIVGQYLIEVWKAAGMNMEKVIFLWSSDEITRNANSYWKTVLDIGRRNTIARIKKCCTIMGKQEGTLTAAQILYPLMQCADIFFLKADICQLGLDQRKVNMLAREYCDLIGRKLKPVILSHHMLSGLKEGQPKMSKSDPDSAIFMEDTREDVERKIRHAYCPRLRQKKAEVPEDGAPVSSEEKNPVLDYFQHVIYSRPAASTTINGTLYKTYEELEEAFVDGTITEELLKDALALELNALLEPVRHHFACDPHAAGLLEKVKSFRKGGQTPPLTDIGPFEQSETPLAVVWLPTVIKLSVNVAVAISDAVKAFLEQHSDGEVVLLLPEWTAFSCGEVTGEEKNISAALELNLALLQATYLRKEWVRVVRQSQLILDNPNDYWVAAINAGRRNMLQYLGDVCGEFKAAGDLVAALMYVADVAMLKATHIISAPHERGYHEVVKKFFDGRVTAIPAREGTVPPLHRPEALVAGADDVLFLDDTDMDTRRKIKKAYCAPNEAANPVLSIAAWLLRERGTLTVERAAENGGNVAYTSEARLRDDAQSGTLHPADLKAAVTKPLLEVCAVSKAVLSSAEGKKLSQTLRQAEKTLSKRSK
# [8] = biological target: T4, Tyrosyl-tRNA synthetase, putative (Trypanosoma cruzi (strain CL Brener)); test: Trypanosoma cruzi tyrosyl tRNA synthetase (TcYRS) SOP; type: functional; conditions: 30 µM
# [9] = biological target: Chromo domain-containing protein 1 (Saccharomyces cerevisiae (strain ATCC 204508 / S288c) (Baker's yeast)) (UniProt P32657); test: ScCHD-1 Enzyme Inhibition Assay; type: functional; conditions: 30 µM; note: in the data most compounds retested in dose-response had high values
# Chain of Chromo domain-containing protein 1 (Saccharomyces cerevisiae (strain ATCC 204508 / S288c) (Baker's yeast)) (P32657 whole entry, the tested form may be a part): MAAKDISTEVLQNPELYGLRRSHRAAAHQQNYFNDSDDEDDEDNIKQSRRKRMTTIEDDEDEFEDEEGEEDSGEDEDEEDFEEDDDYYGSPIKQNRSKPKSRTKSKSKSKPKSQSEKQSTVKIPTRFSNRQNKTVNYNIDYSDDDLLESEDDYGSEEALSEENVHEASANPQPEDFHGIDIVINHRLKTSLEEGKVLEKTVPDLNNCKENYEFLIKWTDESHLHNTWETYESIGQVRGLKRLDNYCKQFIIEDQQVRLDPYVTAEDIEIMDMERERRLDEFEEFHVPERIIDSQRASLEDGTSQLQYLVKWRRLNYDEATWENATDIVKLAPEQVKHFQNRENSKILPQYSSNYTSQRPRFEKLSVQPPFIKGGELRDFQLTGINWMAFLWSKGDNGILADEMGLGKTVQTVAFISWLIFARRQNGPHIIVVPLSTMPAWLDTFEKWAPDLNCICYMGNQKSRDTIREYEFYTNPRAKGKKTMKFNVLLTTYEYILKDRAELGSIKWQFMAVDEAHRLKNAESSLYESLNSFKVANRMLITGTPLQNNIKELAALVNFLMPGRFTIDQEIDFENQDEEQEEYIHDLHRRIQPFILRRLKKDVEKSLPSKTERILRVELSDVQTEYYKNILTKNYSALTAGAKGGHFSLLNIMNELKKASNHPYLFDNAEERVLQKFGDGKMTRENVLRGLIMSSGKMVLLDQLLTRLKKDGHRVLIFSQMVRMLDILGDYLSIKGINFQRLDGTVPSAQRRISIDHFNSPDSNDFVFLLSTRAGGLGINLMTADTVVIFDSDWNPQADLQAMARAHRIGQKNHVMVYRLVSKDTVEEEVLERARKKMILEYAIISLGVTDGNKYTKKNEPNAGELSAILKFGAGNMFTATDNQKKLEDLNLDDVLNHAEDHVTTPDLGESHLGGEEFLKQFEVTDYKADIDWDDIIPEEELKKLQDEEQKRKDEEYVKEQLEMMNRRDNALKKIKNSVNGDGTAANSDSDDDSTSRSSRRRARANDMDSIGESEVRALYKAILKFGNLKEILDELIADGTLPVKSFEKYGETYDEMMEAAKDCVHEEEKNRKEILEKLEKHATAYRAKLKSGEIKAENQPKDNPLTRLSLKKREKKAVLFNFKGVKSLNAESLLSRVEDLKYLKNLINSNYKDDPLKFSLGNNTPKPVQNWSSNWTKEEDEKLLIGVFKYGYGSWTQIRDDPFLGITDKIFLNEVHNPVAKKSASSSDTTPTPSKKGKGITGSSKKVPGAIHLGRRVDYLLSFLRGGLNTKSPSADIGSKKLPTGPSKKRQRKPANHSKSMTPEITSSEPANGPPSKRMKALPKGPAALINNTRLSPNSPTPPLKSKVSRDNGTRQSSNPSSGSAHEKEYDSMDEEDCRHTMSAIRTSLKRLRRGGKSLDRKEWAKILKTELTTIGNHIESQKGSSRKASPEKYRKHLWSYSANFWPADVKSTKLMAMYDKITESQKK
SMILES,Percent Effect [1] [%],Percent Effect [2] [%],Percent Effect [3] [%],Percent Effect [4] [%],Percent Effect (Trypanosoma cruzi) [%],Percent Effect [5] [%],Percent Effect [6] [%],Percent Effect (Homo sapiens) [%],Percent Effect [7] [%],Percent Effect [8] [%],Percent Effect [9] [%]
Cc1ncc(-c2nc3cc(S(=O)(=O)N4CCCC4)ccc3n2C)cn1,-5.62,5.48,12.1,-7.83,0,6.36,2.13,14.1,6.45,15,-1.23
O=C(c1ccsc1)N1CCc2c(CNc3ncccn3)n[nH]c2C1,-4.87,10.7,4.32,1.51,6.95,-44.6,1.88,9.05,-1.04,7.5,-6.05
Cc1ccc([C@]2(O)CC[C@H]3CN(Cc4cccc(Cl)c4Cl)C[C@H]32)nc1,-2.93,12.2,12.6,-9.17,1.98,-0.232,17.8,51.4,9.68,16.9,-15.7
COCCN1CCCC(O)(CN2CCN(c3ncccc3C)CC2)C1=O (stereo unspecified),5.28,-27,-3.41,7.83,-5.21,0.476,15.3,9.99,8.99,12.2,-5.83
COCC1CC2(CCN(C(=O)c3ccc(OC)c(Cl)c3)CC2)CO1 (stereo unspecified),4.75,15.6,-2.46,-7.51,-5.82,9.68,13.8,15.9,-1.06,3.85,-9.46
CCC(CC)c1cc(C(=O)N2CCCC(n3cncn3)C2)on1 (stereo unspecified),-2.21,-1.39,-4.63,9.13,3.6,22.5,11.9,-8.85,1.05,5.13,0.586
CCn1c(C)nnc1CN(C)C1CCN(CCc2ccncc2)C1 (stereo unspecified),-2.2,20.8,-0.899,1.88,1.47,-3.16,9.62,13.3,11.4,30.6,-19.1
CC(NC(=O)Cn1cccn1)c1cccnc1 (stereo unspecified),-4.41,8,-4.08,11,8.67,6.25,1.92,10.3,3.83,13.6,-3.89
CCN1CCC(CNC(=O)NCc2cc(-c3ccc(C)cc3)no2)C1 (stereo unspecified),0.151,0,-6.65,3.46,3.44,-3.14,12.2,5.69,10.9,25.6,-5.52
O=C(Cn1cccnc1=O)NC(Cc1cccs1)c1ccccn1 (stereo unspecified),-3.91,9.46,6.77,0.0436,2.57,5.8,8.27,15.5,5.38,11.7,-11.5
CS(=O)(=O)NCCCNC(=O)c1cccc(-n2cccc2)c1,-5.41,15.8,0.491,-5,2.04,1.18,15.8,1.58,1.06,13,-6.62
CN(Cc1ccsc1)C(=O)CN1CCCC1Cn1cccn1 (stereo unspecified),-3.48,-18.2,2.08,-4.38,5,-1.05,3.8,-6.97,11.4,7.06,4.97
O=C(c1ccsc1)N1C[C@@H](CN2CCCC2)[C@@H](CO)C1,-10,2.67,-3.05,-2.17,-5.36,-5.21,4.71,2.13,-1.64,-1.24,-4.1
O=C(c1ccc(F)c(F)c1)N1CCCSCC1CN1CCCC1 (stereo unspecified),-3.82,0,4.53,-1.26,2.86,-0.645,8.7,-1.06,7.41,16.7,-8.34
COc1cc(C)nc(N2CCN(Cc3nccn3C)CC2)n1,-2.16,9.72,3.08,-2.82,-0.875,1.32,10.3,0.819,2.1,2.56,-3.1
COCCN(Cc1ccoc1)C(=O)c1cccnc1SC,-1.15,5.2,9.17,2.43,-4.24,7.1,1.04,1.32,3.17,6.41,-5.39
